An excerpt weighted towards active compounds, which were near 19% of everything screened.
IL-1B inflam inh: qHTS for Inhibitors of Inflammasome Signaling: IL-1-beta AlphaLISA Primary Screen | 360,000 compounds, 4.7% hits | activity change, % at 57.5 µM | THP-1 LPS/ATP IL-1B secretion, AlphaLISA, 16 h; active compounds read low; in the data active means activity change below about -50%; inconclusive means mostly about -30% to -49%
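Secreted IL-1B measured by AlphaLISA bead assay after 16 h compound exposure of THP-1 cells; compounds (final up to 57.5 uM) added 1 h before LPS (250 ng/mL) and ATP (1.25 mM) stimulation; lower signal means less secretion.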
HT1080-NT tox: qHTS for induction of synthetic lethality in tumor cells producing 2HG: qHTS for the HT-1080-NT fibrosarcoma cell line; HT-1080-NT fibrosarcoma viability, CellTiter-Glo ATP luminescence, 48 h; Potency, µM (titrated, usually from 46.1 µM), for the others: at the top dose activity, negative = less viability, usual class: cytotoxic; 360,000 compounds, 1.6% hits;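 further: NT is the 2HG producing partner of a matched IDH1 knockdown line; potency means the concentration at half of the fitted maximal effect; 0% = DMSO-treated cells and -100% = media-only wells without cells; nearly all actives have a fitted effect of over 55% in size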
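Luminescent CellTiter-Glo readout after 48 hours of compound exposure at 37 degrees C defined viability of HT-1080-NT cells. Activity was normalized to DMSO wells and cell-free media wells; concentration-response curves were fitted and assigned curve classes.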
TDP1 cell CPT: qHTS for Inhibitors of human tyrosyl-DNA phosphodiesterase 1 (TDP1): qHTS in cells in presence of CPT. chicken DT40 Tdp1-/-;hTDP1 cells + 20 nM CPT, ATP luminescence, 48 h. AID 686979, 2013. 420,000 compounds, 12% hits. Potency, µM (highest dose often 46.2 µM), for inactives: at the highest dose activity change, negative = growth inhibition, usual class: inhibitors; further: potency means the concentration at half of the fitted maximal effect; nearly all actives have a fitted effect of over 55% in size
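Chicken DT40 Tdp1-/- cells stably complemented with human TDP1 were seeded at 400 cells/well in medium containing 20 nM camptothecin, exposed to pin-transferred compounds, and grown at 37 °C for at least 48 hr. Viability was read as ATP luminescence.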
ELG1 repair inh: qHTS screen for small molecules that inhibit ELG1-dependent DNA repair in human embryonic kidney (HEK293T) cells expressing luciferase-tagged ELG1; HEK293T ELG1-luciferase reporter, luminescence, 16 h; DNA damage induced by 5-fluorouridine; 330,000 compounds, 2.3% hits; Potency, µM (titrated, usually from 46.1 µM), for inactives: at the top dose activity change, negative = inhibition, actives largely listed as inhibitors; further: potency means the concentration at half of the fitted maximal effect; nearly all actives have a fitted effect of over 55% in size
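In this reporter screen, reduction of luminescence relative to DMSO vehicle indicated activity. Compounds and 5-fluorouridine were added together to 2,000 cells per well, incubated for 16 hr at 37 °C, then developed with ONE-Glo.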
DT40 TDP1 no CPT: qHTS for Inhibitors of human tyrosyl-DNA phosphodiesterase 1 (TDP1): qHTS in cells in absence of CPT. Potency, µM (titrated, usually from 46.2 µM), for the others: top-dose activity change, negative = growth inhibition, hits mostly inhibitors. DT40 Tdp1-/- hTDP1 cells, no CPT, ATP luminescence, 48 h. 420,000 compounds, 15% hits; further: potency means the concentration at half of the fitted maximal effect; nearly all actives have a fitted effect of over 55% in size
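A cellular qHTS used chicken DT40 cells lacking endogenous Tdp1 but carrying stably transfected human TDP1. Compounds were applied without camptothecin, and cell growth kinetics were judged by ATP-dependent luminescence after ≥48 hr.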
HT1080 IDH1KD tx: qHTS for induction of synthetic lethality in tumor cells producing 2HG: qHTS for the HT-1080-IDH1KD cell line; HT-1080 IDH1 knockdown viability, ATP luminescence, 48 h; Potency, µM (highest dose often 46.1 µM), for inactives: at the highest dose activity, negative = toxicity, most hits filed as cytotoxic; 360,000 compounds, 2% hits;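 further: potency means the concentration at half of the fitted maximal effect; 0% = DMSO wells and -100% = cell-free medium wells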
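Luminescent ATP read-out (CellTiter-Glo, 10 min at room temperature) after 48 h compound exposure at 37 °C gave viability of IDH1-knockdown HT-1080 cells. Activity was normalised to DMSO and cell-free wells, then fitted as concentration-response curves.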
* hit, by the source's call; [ ] = remark or other dose. Unless noted, the call rests on the fitted dose curve; in most records, active means well fitted curve in the direction sought with a large enough effect; inconclusive means small, poorly fitted or top-dose-only effect, or another doubt; inactive means no such curve, though single readings can be large; an effect the other way counts as inactive or inconclusive. Unless noted, on the % scale 0 is the no-effect control and ±100 the full control effect.

How did COC(=O)c1ccc(CNC(=O)c2cc(COc3cncc(Cl)c3)on2)cc1 do in these assays?
IL-1B inflam inh: -13.7; HT1080-NT tox: -22.6%; TDP1 cell CPT: inconclusive; ELG1 repair inh: 20.6µM*; DT40 TDP1 no CPT: inconclusive; HT1080 IDH1KD tx: inconclusive

How did CC1CCN(C(=O)CSc2nnc(-c3ccccc3F)o2)CC1 do in these assays?
IL-1B inflam inh: 32.0; HT1080-NT tox: 18.5%; TDP1 cell CPT: -2.6%; ELG1 repair inh: inconclusive; DT40 TDP1 no CPT: -25.2%; HT1080 IDH1KD tx: 2.4%

How did CCOC(=O)c1ccc(N2C(=O)c3n[nH]c(C)c3C2c2ccc(OC)cc2OC)cc1 (centres undefined) do in these assays?
IL-1B inflam inh: -58.2*; HT1080-NT tox: -20.9%; TDP1 cell CPT: inconclusive; ELG1 repair inh: inconclusive; DT40 TDP1 no CPT: 23.1µM*; HT1080 IDH1KD tx: -21.8%

Results for COc1cccc(-c2cccc(-c3nc(C(=O)NCCCN4CCOCC4)cc4c3[C@H](CCO)N(S(=O)C(C)(C)C)C4)c2)c1 (some centres undefined) ?
IL-1B inflam inh: -12.6; HT1080-NT tox: -1.3%; TDP1 cell CPT: inconclusive; DT40 TDP1 no CPT: 18.4µM*; HT1080 IDH1KD tx: -1.0%

Results for Clc1ccccc1Nc1nc(NCC2CC2)nc2ccsc12 ?
IL-1B inflam inh: 9.8; HT1080-NT tox: inconclusive; TDP1 cell CPT: 20.6µM*; DT40 TDP1 no CPT: 20.6µM*; HT1080 IDH1KD tx: -30.0%

How did Nc1ncnc2c1ncn2[C@@H]1O[C@H](CNS(=O)(=O)c2cc(S(=O)(=O)c3ccccc3)cs2)[C@@H](O)[C@H]1O do in these assays?
IL-1B inflam inh: -3.5; HT1080-NT tox: 3.6%; TDP1 cell CPT: 4.6%; ELG1 repair inh: -2.7%; DT40 TDP1 no CPT: 0.2%; HT1080 IDH1KD tx: 3.6%

What do the screens show for `COc1ccccc1CNC(=O)c1cc(C2CC2)nc2c1cnn2C(C)C`?
IL-1B inflam inh: 2.7; HT1080-NT tox: -10.8%; TDP1 cell CPT: inconclusive; ELG1 repair inh: -19.4%; DT40 TDP1 no CPT: inconclusive; HT1080 IDH1KD tx: -6.6%

Results for Cc1ccc(CNC(=O)C2CC3Cn4c(nc5ccccc54)C3N2C)o1 (centres undefined) ?
IL-1B inflam inh: 27.5; HT1080-NT tox: 14.1%; TDP1 cell CPT: -5.1%; ELG1 repair inh: 5.0%; DT40 TDP1 no CPT: -8.4%; HT1080 IDH1KD tx: 12.1%

Results for FC(F)Sc1ccc(NC(=S)NC(c2ccccc2)c2ccccc2)cc1 ?
IL-1B inflam inh: -68.2*; HT1080-NT tox: inconclusive; TDP1 cell CPT: 4.61µM*; ELG1 repair inh: -8.2%; DT40 TDP1 no CPT: 10.3µM*; HT1080 IDH1KD tx: inconclusive

What do the screens show for `COC(=O)C1CCN(Cc2ccc3c(c2)CN(C(=O)c2cc4ccccc4n2C)CCO3)CC1`?
TDP1 cell CPT: 12.3%[9.04 µM]; DT40 TDP1 no CPT: inconclusive

What do the screens show for `CCC1=NN2C(=N)/C(=C\c3cccn3-c3ccc(C)cc3C)C(=O)N=C2S1`?
IL-1B inflam inh: -14.5; HT1080-NT tox: -1.3%; TDP1 cell CPT: -6.6%; ELG1 repair inh: 5.0%; DT40 TDP1 no CPT: -18.6%; HT1080 IDH1KD tx: -0.2%

Results for CC(=O)c1ccc(-c2cnc3c(NC=O)cc(-c4ccc(C(=O)NC5CC5)cc4)cn23)cc1 ?
IL-1B inflam inh: -64.5*; HT1080-NT tox: 14.6µM*; TDP1 cell CPT: 5.8µM*; DT40 TDP1 no CPT: 5.17µM*; HT1080 IDH1KD tx: 7.31µM*

How did O=C(CNc1cccc2ccccc12)N/N=C/c1ccc(OC(=O)/C=C/c2ccco2)cc1 do in these assays?
IL-1B inflam inh: -2.1; HT1080-NT tox: -2.6%; TDP1 cell CPT: inconclusive; ELG1 repair inh: -28.4%; DT40 TDP1 no CPT: -27.9%; HT1080 IDH1KD tx: -0.1%

How did O=C(OC(C(=O)NC1CCCCC1)c1ccccc1F)c1ccco1 (centres undefined) do in these assays?
IL-1B inflam inh: 1.0; HT1080-NT tox: inconclusive; TDP1 cell CPT: -18.5%; ELG1 repair inh: 8.2%; DT40 TDP1 no CPT: -0.5%; HT1080 IDH1KD tx: 17.4%

Results for CC(=O)NC(CC(C)C)C(=O)NC(Cc1ccccc1)C(N)=O (centres undefined) ?
IL-1B inflam inh: -0.5; HT1080-NT tox: 1.6%; TDP1 cell CPT: 3.6%; ELG1 repair inh: inconclusive; DT40 TDP1 no CPT: -7.1%; HT1080 IDH1KD tx: 4.0%

Results for CCN(CC)CCN(C(=O)c1ccc(S(=O)(=O)N(C)C2CCCCC2)cc1)c1nc2c(C)cccc2s1 ?
IL-1B inflam inh: -13.3; HT1080-NT tox: 0.0%; TDP1 cell CPT: 23.1µM*; ELG1 repair inh: -1.3%; DT40 TDP1 no CPT: 20.6µM*; HT1080 IDH1KD tx: -9.9%

What do the screens show for `CC(C)Cc1nc2ccccc2n1CCc1ccccc1`?
IL-1B inflam inh: 0.0; HT1080-NT tox: inconclusive; TDP1 cell CPT: 23.1µM*; ELG1 repair inh: -2.3%; DT40 TDP1 no CPT: inconclusive; HT1080 IDH1KD tx: -13.6%

How did Cc1cc(/C=C2\SC(=S)N(C)C2=O)c(C)n1-c1ccccc1O do in these assays?
IL-1B inflam inh: -83.7*; HT1080-NT tox: inconclusive; TDP1 cell CPT: 20.6µM*; DT40 TDP1 no CPT: 8.2µM*; HT1080 IDH1KD tx: inconclusive

What do the screens show for `CCCOc1ccc(CCC(=O)N/N=C/c2ccc([N+](=O)[O-])o2)cc1`?
IL-1B inflam inh: -3.2; HT1080-NT tox: -18.6%; TDP1 cell CPT: 16.4µM*; ELG1 repair inh: inconclusive; DT40 TDP1 no CPT: -97.9%; HT1080 IDH1KD tx: -19.2%

What do the screens show for `CC(=O)Oc1cc(C(=O)OCC(=O)NC23CC4CC(CC(C4)C2)C3)cc(OC(C)=O)c1OC(C)=O`?
IL-1B inflam inh: 123.8; HT1080-NT tox: -27.4%; TDP1 cell CPT: 5.8µM*; DT40 TDP1 no CPT: inconclusive; HT1080 IDH1KD tx: inconclusive

What do the screens show for `Cn1cc(/C=C(\C#N)C(=O)Nc2ccccc2O)c2ccccc21`?
IL-1B inflam inh: -62.5*; HT1080-NT tox: -19.0%; TDP1 cell CPT: inconclusive; ELG1 repair inh: 8.2µM*; DT40 TDP1 no CPT: 18.4µM*; HT1080 IDH1KD tx: -27.0%

How did O=C(CN1C(=O)c2ccccc2S1(=O)=O)Nc1cccc(S(=O)(=O)N2CCOCC2)c1 do in these assays?
IL-1B inflam inh: 39.7; HT1080-NT tox: 8.5%; TDP1 cell CPT: 1.1%; ELG1 repair inh: -0.7%; DT40 TDP1 no CPT: -18.7%; HT1080 IDH1KD tx: 21.6%

How did CS(=O)(=O)N1CCN(C(=O)c2cc(-c3cccnc3)nc3ccc(Br)cc23)CC1 do in these assays?
IL-1B inflam inh: 61.0; HT1080-NT tox: -3.6%; TDP1 cell CPT: -4.1%; ELG1 repair inh: inconclusive; DT40 TDP1 no CPT: 9.2µM*; HT1080 IDH1KD tx: -12.5%

What do the screens show for `O=S1(=O)CC(N2CCN(Cc3ccccc3F)CC2)CN1Cc1cn(Cc2ccc(Cl)cc2)nn1` (centres undefined)?
IL-1B inflam inh: -1.5; HT1080-NT tox: -2.0%; TDP1 cell CPT: 18.4µM*; DT40 TDP1 no CPT: 13µM*; HT1080 IDH1KD tx: -10.8%

How did COC(=O)C1=CN(c2cc(C)cc(C)c2)C=C(C(=O)OC)C1c1ccc(OC)c(O)c1 do in these assays?
IL-1B inflam inh: -27.8; HT1080-NT tox: inconclusive; TDP1 cell CPT: inconclusive; ELG1 repair inh: -12.9%; DT40 TDP1 no CPT: inconclusive; HT1080 IDH1KD tx: inconclusive

Results for Cc1ccc(NC(=O)CSc2nnc3c(n2)[nH]c2ccccc23)cc1 ?
IL-1B inflam inh: 20.2; HT1080-NT tox: 2.3%; TDP1 cell CPT: 3.4%; ELG1 repair inh: -1.9%; DT40 TDP1 no CPT: 8.4%; HT1080 IDH1KD tx: 2.6%

Results for CCCCn1c(=O)[nH]c(=O)c2c1nc(Cn1ncc(Cl)c(Cl)c1=O)n2CCC ?
IL-1B inflam inh: -104.0*; HT1080-NT tox: 8.2µM*; TDP1 cell CPT: 4.61µM*; ELG1 repair inh: 23.1µM*; DT40 TDP1 no CPT: 2.59µM*; HT1080 IDH1KD tx: 11.6µM*

Screening results deposited in PubChem BioAssay by National Center for Advancing Translational Sciences (NCATS).
